Experimental data as given in PubChem BioAssay (NCI).
About 79,000 compounds went through this panel and 15% of them were active in at least one assay; those are over-represented in the sample as a whole. Unmarked numbers belong to inactive results. Active and inactive are the calls of the source. Rule as the data show it: active = growth inhibition above about 70%; inactive = the rest.

Experiment: NCI Yeast Anticancer Drug Screen. Data for the mlh1 strain (AID 171);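 also: 0% = growth of vehicle-treated control cultures of the same strain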
Conditions: S. cerevisiae mlh1 strain growth inhibition, active compounds read high
Method: Growth inhibition of yeast strains with defined genetic alterations is measured as a screen for potential anti-cancer activity. Selected strains with alterations in DNA damage repair or cell cycle control were exposed to compounds and growth inhibition was measured relative to vehicle treated controls. The strain used in this assay is mlh1

Row | Compound | growth inhibition (at 1.2 µM) [%] | growth inhibition (at 3.7 µM) [%] | growth inhibition (at 11.0 µM) | growth inhibition (at 33.0 µM) | growth inhibition (at 100.0 µM)
1 | O=[N+]([O-])C(=C(NCc1ccccc1)NCc1ccccc1)C(Cl)=C(Cl)Cl | 4 | 1 | 9% | 25% | 85% (active)
2 | CCCCCCCCCCCCCCCCCN | -31 | 0 | 90% (active) | 97% (active) | 94% (active)
3 | Cc1ccnc(NS(=O)(=O)c2ccc(Nc3c4ccccc4nc4ccccc34)cc2)n1 | 37 | 33 | 54% | 66% | 84% (active)
4 | CC[N+]1(C)CCC(O)(/C=C/c2ccc(Cl)c(Cl)c2)C(C(=O)/C=C/c2ccc(Cl)c(Cl)c2)C1 (stereo not given) | 6 | 45 | 99% (active) | 99% (active) | 99% (active)
5 | O=C(Cc1ccccc1)c1ccc(O)cc1 | -13 | 0 | 23% | 68% | 89% (active)
6 | CC1(C)CC(=O)C(C(CC(c2ccccc2)c2cc3c(cc2O)OCO3)C2=C(O)CC(C)(C)CC2=O)=C(O)C1 (stereo not given) | -2 | -3 | 39% | 82% (active) | 87% (active)
7 | CCCCCCCCCC/C=C\CC(=O)O | 0 | -4 | -3% | 11% | 99% (active)
8 | Cc1nc2ccc(Br)cc2c(=O)n1-c1ccc(NC2OCC(O)C(O)C2O)cc1 (stereo not given) | 9 | 9 | 19% | 52% | 90% (active)
